Experimental findings from article PMC4336329 (PLoS ONE, 2015) are described below.

Screen size: about 310,000 compounds; about 14,000 (4.5%) showed an effect of 50% or more. Effects have a minus sign here. For the sample, strong results were picked, then their nearest neighbours and some compounds at random.
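Further: peak tail current of the secondary pulse compared with the same well before compound.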

This test deals with human ether-à-go-go-related gene (hERG) potassium channel (human, UniProt Q12809). The experiment in a line: primary screen, population patch clamp on CHO cells stably expressing hERG; higher = less effect of the substance.
Sequence of human ether-à-go-go-related gene (hERG) potassium channel (Q12809 whole entry, looked up): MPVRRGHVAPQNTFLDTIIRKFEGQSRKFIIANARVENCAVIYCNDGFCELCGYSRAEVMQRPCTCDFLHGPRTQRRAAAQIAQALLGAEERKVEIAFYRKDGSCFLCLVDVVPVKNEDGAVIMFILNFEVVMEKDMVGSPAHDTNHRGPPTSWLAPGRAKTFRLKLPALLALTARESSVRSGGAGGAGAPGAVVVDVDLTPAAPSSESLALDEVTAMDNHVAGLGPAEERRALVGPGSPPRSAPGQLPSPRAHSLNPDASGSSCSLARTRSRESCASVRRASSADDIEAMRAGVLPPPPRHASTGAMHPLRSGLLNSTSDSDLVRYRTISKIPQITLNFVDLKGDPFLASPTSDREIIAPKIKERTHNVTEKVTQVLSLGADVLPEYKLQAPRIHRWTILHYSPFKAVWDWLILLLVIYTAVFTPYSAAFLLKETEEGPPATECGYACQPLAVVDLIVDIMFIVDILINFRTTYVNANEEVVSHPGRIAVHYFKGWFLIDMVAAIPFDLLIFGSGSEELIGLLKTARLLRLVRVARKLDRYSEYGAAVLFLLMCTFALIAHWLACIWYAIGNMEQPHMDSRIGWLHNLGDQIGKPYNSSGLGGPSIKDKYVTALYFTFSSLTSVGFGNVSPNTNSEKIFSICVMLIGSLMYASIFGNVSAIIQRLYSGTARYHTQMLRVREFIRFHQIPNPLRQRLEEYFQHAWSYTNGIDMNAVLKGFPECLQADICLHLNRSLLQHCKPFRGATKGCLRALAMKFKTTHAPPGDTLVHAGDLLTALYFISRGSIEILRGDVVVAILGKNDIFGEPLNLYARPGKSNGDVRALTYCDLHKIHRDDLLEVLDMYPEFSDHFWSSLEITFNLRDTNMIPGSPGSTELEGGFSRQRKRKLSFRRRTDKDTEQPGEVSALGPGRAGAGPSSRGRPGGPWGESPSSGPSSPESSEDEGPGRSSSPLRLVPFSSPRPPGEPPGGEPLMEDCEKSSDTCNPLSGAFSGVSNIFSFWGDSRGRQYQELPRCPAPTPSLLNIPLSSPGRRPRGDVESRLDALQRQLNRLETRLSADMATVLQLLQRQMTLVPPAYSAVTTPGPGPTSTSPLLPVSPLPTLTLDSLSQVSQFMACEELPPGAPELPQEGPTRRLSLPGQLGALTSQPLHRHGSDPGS
In the case of `O=C(CCCC(=O)N(c1ccc2c(c1)OCCO2)C(C(=O)NC1CCCCC1)c1ccc(F)cc1)Nc1ccccn1` (stereo not drawn), the “hERG current change (%, negative = inhibition) at 10uM” value was 10%.
The value for `CCN1CC2=C(OC(N)=C(C#N)C2c2ccccc2)/C(=C\c2ccccc2)C1` (stereo not drawn) was -6.02%; that for `CN1C(=O)c2cccc(NCCCCCCN3C(=O)c4ccccc4C3=O)c2C1=O` was 5.41%.
The value for `CCN(CC)CCN(C(=O)C1=COCCO1)c1nc2ccc(C)cc2s1.Cl` was -78.3%.
The result for `Cl.O=C(CN1C2=NCCN2c2ccccc21)N1CCOCC1` reads 9.79%.
On to `CSCC(C)N1CCC(n2nccc2NC(=O)CCCc2ccccc2)CC1` (stereo not drawn), for which the “hERG current change (%, negative = inhibition) at 10uM” value is -47.5%.
The value for `Cc1cccc(C(=O)Nc2ccc(C(=O)/C=C/c3cccs3)cc2)c1` was 7.48%.
The result for `c1ccc(C[C@H]2CN=C(Nc3ccccc3)N2CC2CCC2)cc1` reads -63%; that for `c1ccc(-c2ccc(-c3[nH]ncc3CN3CCC(N4CCSCC4)CC3)cc2)cc1`, -80.7%; that for `Cc1ccc(CN2CCN(C(=O)c3ccncc3)CC2)cc1.O=C(O)C(=O)O`, -0.159%.
The result for `CC(C)CCN(C(=O)c1ccc(N2CCCC2=O)cc1)c1c(N)n(Cc2ccccc2)c(=O)[nH]c1=O` reads 12.2%.
On to `Cc1ccc(-c2csc3nc4ccc(C(=O)NCCO)cc4c(=O)n23)cc1`, for which the “hERG current change (%, negative = inhibition) at 10uM” value was 12.1%.
The result for `COc1ccc(C)cc1NC(=O)NNC(=O)c1cc2ccccc2cc1O` reads 12.1%.
The result for `Cc1ccc(C)c(C(=O)CCC(=O)Nc2cccnc2)c1` reads 7.26%.
On to `CC(C)C(NC(=O)c1ccco1)C(=O)NCC(c1ccco1)N1CCCCC1` (stereo not drawn), for which the “hERG current change (%, negative = inhibition) at 10uM” value was 20%.
The value for `O=C(Nc1ccccc1)OCCOc1cccc(Br)c1` was 1.49%; that for `O=C(CCCSc1nc2ccccc2[nH]1)N1CCN(c2ccccc2)CC1` was -60.2%.
The result for `CC1(C)C(=O)N(c2ccccc2)C(=O)c2ccccc21` reads 9.68%; that for `CCOc1ccc(NC(=O)CSc2nccn2Cc2ccco2)cc1`, -19.5%.
The value for `Cc1cccc(NC(=O)CN2CCN(C(=O)c3ccc(OCc4cn5ccccc5n4)cc3)CC2)c1C` was -46.5%.
On to `COCC(=O)N1CCN(c2cccc(Cl)c2)CC1`, for which the “hERG current change (%, negative = inhibition) at 10uM” value was -8.46%.
As for `Cc1cc(C)n2nc(SCCOc3ccccc3)nc2n1`, the “hERG current change (%, negative = inhibition) at 10uM” value is listed as -38.7%.
On to `CC(=O)Nc1ccc(S(=O)(=O)NCCC(=O)OCc2ccccc2F)cc1`, for which the “hERG current change (%, negative = inhibition) at 10uM” value is recorded as -8.68%.
The result for `CC(c1ccccc1)n1cncc1C(=O)O` (stereo not drawn) reads 18%; that for `Cc1cc(C(C)(C)C)ccc1OCC(=O)N/N=C\c1c(C)n(C)n(-c2ccccc2)c1=O`, -66.3%.
The value for `c1coc(CNc2c3c(nc4ccccc24)CCC3)c1` was -78.7%; that for `COc1cc2c(cc1OC)C(=O)Cc1ccc3c(c1CN(C)CC2)OCO3` was -54.1%; that for `COc1cc(OC)c(NS(=O)(=O)c2cc(C(=O)OC(C)C(=O)NC3CC3)c(Cl)cc2Cl)cc1Cl` (stereo not drawn) was -37%.
The value for `CCCCNS(=O)(=O)c1ccc2nc(-c3cccnc3)cc(C(=O)NCC(OC)OC)c2c1` was -2.03%; that for `COc1ccc(OC)c(CCNC(=O)Cn2nc(C)c3c(C)n(-c4ccccc4)nc3c2=O)c1` was 5%; that for `Cc1cc(C)cc(Nc2cnn(C34CC5CC(CC(CC(=O)O)(C5)C3)C4)c(=O)c2Cl)c1` was 5.39%.
For the molecule `COc1cc2ncnc(NCc3cccc(Cl)c3)c2cc1OC`, the “hERG current change (%, negative = inhibition) at 10uM” value is given as -63.9%.
The value for `CCOc1ncccc1C(=O)Nc1cccc(S(=O)(=O)N2CCCCC2)c1` was -7.03%; that for `Fc1ccccc1-c1nc(N2CCCCC2)c2ccccc2n1` was -1.61%; that for `COc1ccc(-[n+]2c(C)cc(/C=C3\Sc4ccccc4N3C)cc2C)cc1.[I-]` was -60.2%.
The result for `O=C(Nc1cccc(C(=O)O)c1)/C(=C/c1ccc2c(c1)OCO2)NC(=O)c1cccc(Br)c1` reads 7.35%.
The result for `O=C(Cc1ccccc1)N/N=C/C=C/c1ccccc1[N+](=O)[O-]` reads 1.71%; that for `CCOC(=O)c1cnc2ccccc2c1Nc1ccc(C(=O)O)cc1.Cl`, 17.9%; that for `CSc1ccccc1NC(=S)N/N=C/c1cccn1Cc1ccc(F)cc1`, -6.67%.
Regarding `Cc1ccc(OCc2nnc(SCc3ccc(C#N)cc3)n2-c2ccc(C)cc2)cc1`, the “hERG current change (%, negative = inhibition) at 10uM” value is given as -29.6%.
The value for `CCC(=O)N1CCN(c2ccc(NC(=O)c3cc4ccccc4o3)cc2)CC1` was -23.3%; that for `CCOC(=O)N1CCC2(CC1)C(C#N)=C(N)OC1=C2C(=O)CCC1` was -0.515%.
The result for `O=C1C2C3C=CC(C3)C2C(=O)N1c1n[nH]c(-c2cccnc2)n1` (stereo not drawn) reads 11.1%; that for `COc1ccc(N2CCN(C3CC(=O)N(C)C3=O)CC2)cc1` (stereo not drawn), 17.4%.
The result for `CN(Cc1ccc(F)cc1)C(=O)c1cccc(S(=O)(=O)N2CCN(c3ccccc3)CC2)c1` reads -19.9%; that for `Cc1cc(C(=O)C(C)OC(=O)C2=NNC(=O)CC2)c(C)n1-c1ccc(OC(F)F)cc1` (stereo not drawn), -73.3%.
Consider `CCCN1CCN(C2CCCCC2NS(=O)(=O)c2ccccc2)CC1` (stereo not drawn), for which the “hERG current change (%, negative = inhibition) at 10uM” value is on record as -44.7%.
The result for `COc1ccc(NC(=O)CCN2C(=O)c3cccc([N+](=O)[O-])c3C2=O)cc1` reads -5.08%; that for `CCc1ccc(NS(=O)(=O)c2c(C)noc2C)cc1`, -10.3%.
For `CSc1nc(NCc2ccccc2)c2c3c(sc2n1)CN(C)CC3`, the “hERG current change (%, negative = inhibition) at 10uM” value is recorded as -78%.
The result for `O=C(NCCCl)NNc1c(Cl)cc(Cl)cc1Cl` reads 10.3%; that for `CCN(Cc1ccccc1)S(=O)(=O)c1ccc(C(=O)N(CCCN(C)C)c2nc3cc4c(cc3s2)OCO4)cc1.Cl`, -45.2%; that for `CN(C)CCCN=Cc1c(O)n(Cc2ccccc2)c(=O)c2ccccc12`, -64.5%.
The result for `N#Cc1c(N)n(CCNC(=O)c2cccs2)c2nc3ccccc3nc12` reads 10.4%; that for `Cc1cc(C)c2c(N)c(S(=O)(=O)Cc3ccccc3)sc2n1`, -33.3%; that for `COc1ccc(C(=O)N2CCOCC2)cc1S(=O)(=O)N1CCC(C)CC1`, -9.4%.
The value for `O=C1CCN(CCc2ccccc2)CCN1CCSc1ccccc1` was -76.4%; that for `O=C(CN1CCN(C(C(=O)Nc2ccc(F)cc2)c2ccccc2)CC1)NC1CC1` (stereo not drawn) was -27.8%.
In the case of `CCCn1c(N2CCN(Cc3ccc(Cl)cc3)CC2)nc2ccccc21.Cl`, the “hERG current change (%, negative = inhibition) at 10uM” value is -69.8%.
The value for `CC(C)(C)NC(=O)C(c1cccs1)N(Cc1ccco1)C(=O)c1csnn1` (stereo not drawn) was -1.46%.
The value for `CC(CC(=O)Nc1ccc(F)cc1F)S(=O)(=O)c1ccc2c(c1)NC(=O)CO2` (stereo not drawn) was -9%; that for `CCOC(=O)C1(Cc2ccccc2C(F)(F)F)CCN(C(C)CCn2cccn2)CC1` (stereo not drawn) was -65.6%; that for `Cc1onc(-c2ccccc2)c1C(=O)OCC(=O)NC(=O)c1ccccc1` was -31.1%.
Consider `C=CCc1ccccc1OCC(O)CN1C(=O)c2ccccc2C1=O` (stereo not drawn), for which the “hERG current change (%, negative = inhibition) at 10uM” value was -27.2%.
The result for `CCCC1=NN2C(=N)/C(=C\c3cc(C)n(-c4cc(C)cc(C)c4)c3C)C(=O)N=C2S1` reads -10.4%; that for `Cc1sc2ncnc(N3CCC(C(=O)Nc4ccccc4C(C)(C)C)CC3)c2c1C`, -15.2%.
`CCOC(=O)C1CCN(Cc2cc(C(C)(C)C)c(O)c(C(C)(C)C)c2)CC1`: the “hERG current change (%, negative = inhibition) at 10uM” value is on record as -63.1%.
The result for `O=C(c1ccccn1)N1CCCC(N2CCN(c3ccc(F)cc3)CC2)C1` (stereo not drawn) reads -37.2%; that for `Cc1cccc(Nc2ncnc3nc[nH]c23)c1C`, -12.5%; that for `CC(C)CCn1c(NCCN(C)C)nc2c1c(=O)[nH]c(=O)n2C`, -23.2%.
On to `COc1cc2cc(C(=O)N3CCOCC3)cc(-c3ccc(C)cc3)c2cc1OC`, for which the “hERG current change (%, negative = inhibition) at 10uM” value is -8.61%.
Regarding `CCCN(CCO)C1CCN(CCc2ccccc2)CC1`, the “hERG current change (%, negative = inhibition) at 10uM” value is given as 7.14%.
Consider `CCn1ccnc1[C@@H]1C[C@H]2CN(c3ccccc3OC)C(=O)[C@]23CCCN13`, for which the “hERG current change (%, negative = inhibition) at 10uM” value is 19.8%.
The result for `COCCCNC(=O)c1cc2c(=O)n3cccc(C)c3nc2s1` reads 7.44%; that for `CN(C)S(=O)(=O)c1ccc(F)c(C(=O)Nc2ccccc2C(=O)NC2CC2)c1`, -38.7%; that for `COc1ccc(CN(C)C(C)C(=O)Nc2cccc3ccccc23)cc1` (stereo not drawn), -14.1%.
`OCC1(CCc2ccccc2)CCN(Cc2ccc3nsnc3c2)CC1`: the “hERG current change (%, negative = inhibition) at 10uM” value is -77.7%.
The result for `Cc1ccc(CN2CCN(CC(C)C)C(CCO)C2)s1` (stereo not drawn) reads -21.5%; that for `CCOC(=O)N1CCN(S(=O)(=O)c2ccc(C(=O)N(CCCN(C)C)c3nc4ccc(OC)cc4s3)cc2)CC1.Cl`, -73.5%.
In the case of `O=C(COc1ccc(-n2cnnn2)cc1)Nc1cccc(Cl)c1Cl`, the “hERG current change (%, negative = inhibition) at 10uM” value was 16.8%.
The result for `COc1cc(OC)nc(NC2OC(=O)c3ccccc32)n1` (stereo not drawn) reads 0.248%; that for `Cc1cccc(NC(=S)NCc2ccc3c(c2)cc(C)n3C)c1C`, -9.2%.
As for `COc1cccc(C(c2c(NC(=O)c3ccccc3)sc(C)c2C)N2CCN(C)CC2)c1` (stereo not drawn), the “hERG current change (%, negative = inhibition) at 10uM” value is -17.6%.
The result for `CC(C)NC(=O)c1sc2c(c1C(=O)Nc1cccnc1)CCCC2` reads -69.7%; that for `CCc1ccccc1S(=O)(=O)Cc1ccc(C(=O)NCC2CCCO2)o1` (stereo not drawn), -23%.
Regarding `CC1(C)CC(=O)C2=C(C1)NC(=O)CC2c1cc(F)ccc1F` (stereo not drawn), the “hERG current change (%, negative = inhibition) at 10uM” value was found to be -21.6%.
The value for `O=S(=O)(CCSc1ccc(C(F)(F)F)cn1)c1ccc(Cl)cc1` was 13%; that for `CCN(CC1CCCN(CCc2cccc(OC)c2)C1)C(=O)C=C(C)C` (stereo not drawn) was -61.1%.
The result for `S=C(Nc1cccc(Cl)c1)NC1CCCCC1` reads 7.58%; that for `CCN1CCN(c2cc(C)c3cc(NC(=S)N4CCCC4)ccc3n2)CC1`, -15.9%.
With `Cc1cccc(Nc2cc(C)nc3ccccc23)c1.Cl`, the “hERG current change (%, negative = inhibition) at 10uM” value was -65.4%.
The value for `Cc1cccc(C)c1NC(=O)COC(=O)c1ccccc1O` was 1.57%; that for `COc1ccc(NC(=O)CN(C)C(=O)c2cccc(S(=O)(=O)N3CCN(c4ccccc4)CC3)c2)cc1` was -3.62%.
